# Test results published in PubChem BioAssay (NCATS).
# Results filed as inconclusive are left out. Entries that show only a call come without a potency. Unmarked numbers belong to inactive results. Active and inactive are the calls of the source. Calls come from the whole dose curve; as a rule, active = well fitted curve in the direction sought with a large enough effect; inconclusive = small, poorly fitted or top-dose-only effect, or another doubt; inactive = no such curve, though single readings can be large; an effect the other way counts as inactive or inconclusive.
# What was measured:
# NIH3T3 [1] = assay: Cytotoxic Profiling of Annotated Libraries Using Quantitative High-Throughput Screening (AID 1296008); settings: Five cell lines viability, CellTiter-Glo ATP luminescence, 48-72 h; max response: stronger effect = lower value; note: nearly all actives have a fitted effect of over 60% in size
# Summary of the method: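 Cytotoxicity was measured as CellTiter-Glo ATP luminescence, read after 10 min at room temperature. Compound treatment of the cells lasted 48 or 72 hr at 37 degrees Celsius in a qHTS format.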
# HACAT = assay: qHTS assay to identify novel small-molecules to repurpose for Merkel cell carcinoma treatment (AID 1296009); settings: MCC and control cell lines, CellTiter-Glo viability, 72 h; at 44.8 µM (top of the series) unless noted; note: nearly all actives have a fitted effect of over 60% in size
# Summary of the method: (§1)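 Cell viability measured by CellTiter-Glo following 72 hr compound treatment at 37 degree celsius, with NPC and MIPE libraries tested in 8- and 11-point concentration series.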
# MCC-13 = assay: as above; settings: MCC and control cell lines, CellTiter-Glo viability, 72 h; series mostly up to 46 µM
# Summary of the method: as §1
# MKL-1 = assay: as above; settings: MCC and control cell lines, CellTiter-Glo viability, 72 h; series mostly up to 46 µM
# Summary of the method: as §1
# MKL-2 = assay: as above; settings: MCC and control cell lines, CellTiter-Glo viability, 72 h; series mostly up to 46 µM
# Summary of the method: as §1
# NIH3T3 [2] = assay: as above; settings: MCC and control cell lines, CellTiter-Glo viability, 72 h; at 44.8 µM (top of the series) unless noted
# Summary of the method: as §1
# UISO = assay: as above; settings: MCC and control cell lines, CellTiter-Glo viability, 72 h; series mostly up to 46 µM
# Summary of the method: as §1
# WaGa = assay: as above; settings: MCC and control cell lines, CellTiter-Glo viability, 72 h; series mostly up to 46 µM
# Summary of the method: as §1
# C33A = assay: Primary qHTS to identify gynecologic anti-cancer compounds using libraries of approved drugs and bioactive compounds (AID 1345084); settings: Gynecologic cancer cell panel viability, ATPlite luminescence, 48 h; series mostly up to 57.5 µM; note: nearly all actives have a fitted effect of over 55% in size; note: potency is the fitted concentration of half-maximal effect
# Summary of the method: (§2)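 Five-concentration response, 48 h; readout is ATP-driven luciferase luminescence.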
# CASKI = assay: as above; settings: Gynecologic cancer cell panel viability, ATPlite luminescence, 48 h; series mostly up to 57.5 µM
# Summary of the method: as §2
# Es-2 = assay: as above; settings: Gynecologic cancer cell panel viability, ATPlite luminescence, 48 h; series mostly up to 57.5 µM
# Summary of the method: as §2
# HeLa = assay: as above; settings: Gynecologic cancer cell panel viability, ATPlite luminescence, 48 h; series mostly up to 57.5 µM
# Summary of the method: as §2
# Hek293T [3] = assay: as above; settings: Gynecologic cancer cell panel viability, ATPlite luminescence, 48 h, control line for the selectivity index; series mostly up to 57.5 µM
# Summary of the method: as §2
# JEG-3 = assay: as above; settings: Gynecologic cancer cell panel viability, ATPlite luminescence, 48 h; series mostly up to 57.5 µM
# Summary of the method: as §2
# OV90 = assay: as above; settings: Gynecologic cancer cell panel viability, ATPlite luminescence, 48 h; series mostly up to 57.5 µM
# Summary of the method: as §2
# MCC-26 = assay: qHTS assay to identify novel small-molecules to repurpose for Merkel cell carcinoma treatment (AID 1296009); settings: MCC and control cell lines, CellTiter-Glo viability, 72 h; series mostly up to 46 µM; note: nearly all actives have a fitted effect of over 60% in size
# Summary of the method: as §1
# HEK293T [4] = assay: as above; settings: MCC and control cell lines, CellTiter-Glo viability, 72 h; at 44.8 µM (top of the series) unless noted
# Summary of the method: as §1
# CRL-7250 = normal cell line; assay: as above; settings: MCC and control cell lines, CellTiter-Glo viability, 72 h; at 44.8 µM (top of the series) unless noted
# Summary of the method: as §1
# CAOV3 = assay: Primary qHTS to identify gynecologic anti-cancer compounds using libraries of approved drugs and bioactive compounds (AID 1345084); settings: Gynecologic cancer cell panel viability, ATPlite luminescence, 48 h; series mostly up to 57.5 µM; note: nearly all actives have a fitted effect of over 55% in size; note: potency is the fitted concentration of half-maximal effect
# Summary of the method: as §2
compound,measurement,setting,value
C#CC(O)(C=CCl)CC (stereo unspecified),outcome,NIH3T3 [1],inactive
same,outcome,HACAT,inactive
same,outcome,MCC-13,inactive
same,Potency,MKL-1,inactive
same,Potency,MKL-2,inactive
same,outcome,NIH3T3 [2],inactive
same,Potency,UISO,inactive
same,Potency,WaGa,inactive
same,Potency,C33A,inactive
same,outcome,CASKI,inactive
same,Potency,Es-2,inactive
same,Potency,HeLa,inactive
same,outcome,Hek293T [3],inactive
same,outcome,JEG-3,inactive
same,Potency,OV90,inactive
CCCOC(=O)c1cncn1C(C)c1ccccc1 (stereo unspecified),max response,NIH3T3 [1],3.77%
same,outcome,HACAT,inactive
same,outcome,MCC-13,inactive
same,Potency,MCC-26,inactive
same,Potency,MKL-1,inactive
same,Potency,MKL-2,inactive
same,Potency,UISO,inactive
same,Potency,WaGa,inactive
same,Potency,C33A,inactive
same,outcome,CASKI,inactive
same,Potency,Es-2,inactive
same,Potency,HeLa,inactive
same,outcome,Hek293T [3],inactive
same,outcome,JEG-3,inactive
same,Potency,OV90,inactive
CCC(C)C(C)(COC(N)=O)COC(N)=O (stereo unspecified),outcome,NIH3T3 [1],inactive
same,outcome,HEK293T [4],inactive
same,outcome,MCC-13,inactive
same,Potency,MCC-26,inactive
same,Potency,MKL-1,inactive
same,Potency,MKL-2,inactive
same,outcome,NIH3T3 [2],inactive
same,Potency,UISO,inactive
same,Potency,WaGa,inactive
same,Potency,C33A,inactive
same,outcome,CASKI,inactive
same,Potency,Es-2,inactive
same,Potency,HeLa,inactive
same,outcome,Hek293T [3],inactive
same,outcome,JEG-3,inactive
same,Potency,OV90,inactive
O=S(=O)(O)CCS,outcome,CRL-7250,inactive
C=CCC1(C(C)CC)C(=O)NC(=O)NC1=O (stereo unspecified),outcome,NIH3T3 [1],inactive
same,outcome,CRL-7250,inactive
same,outcome,MCC-13,inactive
same,Potency,MKL-1,inactive
same,Potency,MKL-2,inactive
same,outcome,NIH3T3 [2],inactive
same,Potency,UISO,inactive
same,Potency,WaGa,inactive
same,Potency,C33A,inactive
same,outcome,CAOV3,inactive
same,outcome,CASKI,inactive
same,Potency,Es-2,inactive
same,Potency,HeLa,inactive
same,outcome,Hek293T [3],inactive
same,outcome,JEG-3,inactive
same,Potency,OV90,inactive
CC(Cc1ccccc1)N(C)Cc1ccco1 (stereo unspecified),max response,NIH3T3 [1],-7.67%
same,outcome,HACAT,inactive
same,outcome,MCC-13,inactive
same,Potency,MCC-26,inactive
same,Potency,MKL-1,inactive
same,Potency,MKL-2,inactive
same,Potency,UISO,inactive
same,Potency,WaGa,inactive
same,Potency,C33A,inactive
same,outcome,CASKI,inactive
same,Potency,Es-2,inactive
same,Potency,HeLa,inactive
same,outcome,Hek293T [3],inactive
same,outcome,JEG-3,inactive
same,Potency,OV90,inactive
CC(CN(C)C)C(C)(O)Cc1ccc(Cl)cc1 (stereo unspecified),outcome,CRL-7250,inactive
C[C@@H]1CC2=CC(=O)CC[C@@H]2[C@H]2CC[C@@]3(C)[C@@H](CC[C@]3(C)O)[C@@H]21,max response,NIH3T3 [1],-27.8%
same,outcome,MCC-13,inactive
same,Potency,MCC-26,inactive
same,Potency,MKL-1,inactive
same,Potency,MKL-2,inactive
same,Potency,UISO,inactive
same,Potency,WaGa,inactive
same,Potency,C33A,inactive
same,outcome,CASKI,inactive
same,Potency,Es-2,inactive
same,Potency,HeLa,inactive
same,outcome,Hek293T [3],inactive
same,outcome,JEG-3,inactive
CC[N+](CC)(CCNC(=O)C(=O)NCC[N+](CC)(CC)Cc1ccccc1Cl)Cc1ccccc1Cl,outcome,CRL-7250,inactive
CS(=O)(=O)c1ccc([C@@H](O)[C@@H](CO)NC(=O)C(Cl)Cl)cc1,outcome,CRL-7250,inactive
Clc1ccccc1N1CCNCC1,outcome,NIH3T3 [1],inactive
same,outcome,HACAT,inactive
same,outcome,HEK293T [4],inactive
same,outcome,MCC-13,inactive
same,Potency,MCC-26,inactive
same,Potency,MKL-1,inactive
same,Potency,MKL-2,inactive
same,outcome,NIH3T3 [2],inactive
same,Potency,UISO,inactive
same,Potency,WaGa,inactive
same,Potency,C33A,inactive
same,outcome,CASKI,inactive
same,Potency,Es-2,inactive
same,Potency,HeLa,inactive
same,outcome,Hek293T [3],inactive
same,outcome,JEG-3,inactive
same,Potency,OV90,inactive
NCCCNCCSP(=O)(O)O,outcome,CRL-7250,inactive [at 9.27 µM]
Cc1cnc(NC(=O)C2=C(O)c3ccccc3S(=O)(=O)N2C)s1,outcome,CRL-7250,inactive
ClCCN1CCCC1,outcome,NIH3T3 [1],inactive
same,outcome,HACAT,inactive
same,outcome,HEK293T [4],inactive
same,outcome,MCC-13,inactive
same,Potency,MKL-1,inactive
same,Potency,MKL-2,inactive
same,outcome,NIH3T3 [2],inactive
same,Potency,UISO,inactive
same,Potency,WaGa,inactive
same,Potency,C33A,inactive
same,outcome,CASKI,inactive
same,Potency,Es-2,inactive
same,Potency,HeLa,inactive
same,outcome,Hek293T [3],inactive
same,outcome,JEG-3,inactive
same,Potency,OV90,inactive
C[C@]12CC[C@H]3[C@@H](CCC4=CC(=O)CC[C@@H]43)[C@@H]1CC[C@@H]2OC(=O)CCc1ccco1,max response,NIH3T3 [1],-2.06%
same,outcome,HACAT,inactive
same,outcome,MCC-13,inactive
same,Potency,WaGa,inactive
same,Potency,C33A,inactive
same,outcome,CAOV3,inactive
same,outcome,CASKI,inactive
same,Potency,Es-2,inactive
same,Potency,HeLa,3.16 µM (active)
same,outcome,Hek293T [3],inactive
same,outcome,JEG-3,inactive
same,Potency,OV90,inactive
